The source made the active and inactive calls. How the source made its calls: active means hit-call score of the fitted dose curve at least 0.9, where 1 is the maximum; inactive means score below 0.9.

A short description of this experiment: ATG_CRE_CIS: Attagene CIS-FACTORIAL HepG2 Assay for human cAMP Responsive Element (CRE) binding protein 3 (AID 2282926). As to conditions: HepG2 CRE cis-reporter, Attagene multiplexed mRNA; actives raise or lower the signal. As for the experimental part: ATG_CIS is a cell-based, multiplexed-readout assay that uses HepG2, a human liver cell line, with measurements taken at 24 hours after chemical dosing in a 24-well plate.ATG_CRE_CIS is one of 52 assay component(s) measured or calculated from the ATG_CIS assay. It is designed to make measurements of mRNA induction, a form of inducible reporter, as detected with fluorescence intensity signals by Reverse transcription polymerase chain reaction (RT-PCR) and Capillary electrophoresis technology.Data from the assay component ATG_CRE_CIS was analyzed into 1 assay endpoint. This assay endpoint, ATG_CRE_CIS, was analyzed with bidirectional fitting relative to DMSO as the negative control and baseline of activity. Using a type of inducible reporter, measures of mRNA for gain or loss-of-signal activity can be used to understand the reporter gene at the transcription factor-level as they relate to the gene CREB3. Furthermore, this assay endpoint can be referred to as a primary readout, because this assay has produced multiple assay endpoints where this one serves a reporter gene function. To generalize the intended target to other relatable targets, this assay endpoint is annotated to the dna binding intended target family, where the subfamily is basic leucine zipper.
Human liver HepG2 cells are transiently transfected with multiple reporter transcription units (MRTUs) in 6-well plates using FuGene 6 reagent (Roche; 3 ml FuGene/1 mg DNA). The MRTU constructs are regulated by a cis-regulating element (promoter). […] A major difference between the CIS and TRANS system is that in CIS activities of endogenous TFs are measured, whereas the TRANS assay evaluates changes in activities of exogenous, chimeric NR-Gal4 proteins. […] At the end of 24 hour incubation, total RNA was isolated using TriZol reagent (Invitrogen). The isolated RNA is then reverse-transcribed using oligo(dT) primer and Mo-MLV reverse transcriptase (Invitrogen) with DNAse I (Ambion) treatment for 30 min. The one-tenth of the produced cDNA was amplified by PCR using Taq DNA polymerase (Invitrogen) and two reporter sequence-specific primers. The PCR products were fluorescently labeled by primer extension with 6-arboxyfluorescein (6-FAM) 5'-labeled reporter sequence-specific primer (2 min at 95 C, 20 s at 68 C and 10 min at 72 C) and these products were digested with 5U of HpaI (New England Biolabs) for 2h at 37 C. The fragments were purified using Qiaquick PCR columns (Qiagen), analyzed on an ABI 3130xL genetic analyzer (Applied Biosystems) with peak positions identified by using a set of X-rhodamine (ROX)-labeled MapMarker1000 molecular weight standards (BioVentures). The raw capillary electrophoresis data was processed using Attagraph software (Attagene).
Consider `CCOP(=O)(O)C(N)=O`, for which the result was inactive.

Turning to `C=CC(=O)OCC(CC)(COC(=O)C=C)COC(=O)C=C`, the result was inactive.

For `c1cc2c3c(cccc3c1)CC2`, the compound was called inactive.

As to `CC(Cc1ccc(OCC(=O)O)cc1)NCC(O)c1csc(C(F)(F)F)n1` (stereo not given), the call was inactive.

In the case of `N#Cc1ccc(O)cc1`, the compound was classed as inactive.

With `O=P(Oc1ccccc1)(Oc1ccccc1)Oc1ccccc1`, the result was inactive.

On to `CCNc1nc(Cl)nc(NC(C)(C)C)n1`, for which the call was inactive.

Regarding `NNC(N)=S`, the compound was classed as inactive.

As for `Cc1cc(C)c(C(=O)P(=O)(c2ccccc2)c2ccccc2)c(C)c1`, the compound was called inactive.

Take `COC(=O)C(F)(F)C(F)(F)OC(F)(C(F)(F)F)C(F)(F)OC(F)=C(F)F` (stereo not given): the outcome was inactive.

Take `CC(=O)c1ccc(-c2ccccc2)cc1`: the compound was called inactive.

In the case of `CCC(C)(C)c1ccc(O)cc1`, the compound was classed as inactive.

As for `Cc1c([N+](=O)[O-])cc2c(c1[N+](=O)[O-])C(C)(C)CC2(C)C`, the compound was classed as inactive.

Turning to `Nc1ccc([N+](=O)[O-])cc1Cl`, the outcome was inactive.

As for `O=C(O)C1C(C(=O)O)C2(Cl)C(Cl)=C(Cl)C1(Cl)C2(Cl)Cl` (stereo not given), the compound was called inactive.

For `CCCCOCC1CO1` (stereo not given), the compound was called inactive.

As for `O=[N+]([O-])c1ccccc1`, the result was inactive.

For `CCOP(=S)(OCC)SCS(=O)(=O)CC`, the call was inactive.

Turning to `CCOC(=O)c1ccccc1N`, the outcome was inactive.

For the compound `CCOS(=O)(=O)OCC`, the call was inactive.

For `CCCCCCCc1ccc(O)cc1`, the call was inactive.

As to `CCCCOCCOP(=O)(OCCOCCCC)OCCOCCCC`, the result was inactive.

For `[N-]=[N+]=[N-]`, the call was inactive.

`Nc1cc2c3c(c1)C(c1ccccc1)=N[C@@H](NC(=O)c1cccnc1)C(=O)N3CC2`: the call was inactive.

Consider `Nc1ccc(Cl)cc1`, for which the compound was classed as inactive.

With `CCCCc1ccc(O)cc1`, the compound was classed as inactive.

As to `OCC1CO1` (stereo not given), the result was inactive.

`CC(=O)CCc1ccc2c(c1)OCO2`: the call was inactive.

In the case of `CSC(C)(C)C=NO`, the call was inactive.

Turning to `O=c1ssc(Cl)c1Cl`, the AC50 – broadly, the concentration giving half of the maximal activity seen – is 50.9 µM (active).

As to `N#Cc1cc([N+](=O)[O-])ccc1N`, the compound was called inactive.

`CCN(CC)c1ccccc1`: the call was inactive.

For `Oc1ccccc1Br`, the compound was called inactive.

Turning to `CC(C)Nc1ccc(Nc2ccccc2)cc1`, the outcome was inactive.

With `O=C(O)C(F)(F)OC(F)(F)C(F)(F)OC(F)(F)C(=O)O`, the outcome was inactive.

For the compound `N#Cc1c(-c2ccc(Cl)cc2)[nH]c(C(F)(F)F)c1Br`, the half-maximal activity concentration (AC50) is 0.019 µM (active).

As to `O=S(=O)(F)C(F)(F)C(F)(F)C(F)(F)C(F)(F)C(F)(F)C(F)(F)C(F)(F)C(F)(F)F`, the call was inactive.

Regarding `O=C(O)C(F)(F)C(F)(F)C(=O)O`, the result was inactive.

For the compound `CO/N=C(/C(=O)OC)c1ccccc1COc1ccccc1C`, the compound was classed as inactive.

As for `O=NN1CCCC1`, the compound was classed as inactive.

(Values after PubChem BioAssay (EPA / NIEHS).)
